# Laboratory results taken from PubChem BioAssay (NCI).
# The panel holds about 79,000 compounds, 15% with a hit somewhere; the sample as a whole holds those more often. Unmarked numbers belong to inactive results. The source made the active and inactive calls. No stated cut-off is given here; in the data, active means growth inhibition above about 70%; inactive means the rest.
# Assay: NCI Yeast Anticancer Drug Screen. Data for the sgs1 mgt1 strain (AID 161);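 further: 0% = growth of cultures given vehicle only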
# Details: S. cerevisiae sgs1 mgt1 strain, at 50.0 µM (retest, dose inferred, filed as 5.0), active compounds read high
# Outline: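 Yeast cells carrying a defined DNA-repair defect were exposed to test compounds. Growth inhibition was measured relative to vehicle-treated controls.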
row,Structure (SMILES),growth inhibition
1,NS(=O)(=O)c1ccc(N=Cc2c3ccccc3nc3cc(Cl)ccc23)cc1,39%
2,Nc1ccc(O)c(=O)cc1,18%
3,Oc1ccc[nH]c1=S,-34%
4,COc1cccc2c1C(=O)c1c(O)c3c(c(O)c1C2=O)C[C@@](O)(/C(C)=N/NC(=O)c1ccc(Cl)c(Cl)c1)C[C@@H]3OC1CC(N)C(O)C(C)O1 (stereo partly specified),99% (active)
5,O=C1c2ccccc2C(=O)c2c1ccc(O)c2O.[Cu],96% (active)
6,CCC(=O)C(C(=O)CC)c1c(OC(=O)c2ccccc2)ccc(O)c1C(=O)OC,71% (active)
7,CC(C)CCCC(C)C1CCC2(C)C3=CCC4C(C)(CCC(O)C4(C)C)C3=CCC12C (stereo unspecified),95% (active)
8,CCNC(=O)COc1ccc(Cl)cc1Cl,-6%
9,CCN1CCC(O)(/C=C/c2ccc(Cl)c(Cl)c2)C(C(=O)/C=C/c2ccc(Cl)c(Cl)c2)C1 (stereo unspecified),100% (active)
10,Nc1ccc(-c2ccc(N)cc2S(=O)(=O)O)c(S(=O)(=O)O)c1,-1%
11,COc1ccc2c(c1)CCc1c(-c3noc4c3CCc3cc(OC)ccc3-4)noc1-2,-2%
12,Cc1ccc(NC(=S)N(CCC#N)C2CCCCC2)cc1C,10%
13,COc1ccc2c(c1)CC1c3c(ccc(OC)c3O)CC2N1C (stereo unspecified),59%
14,CCN(CC)CCCC(C)Nc1c2ccccc2nc2c(C)cc(Br)cc12 (stereo unspecified),76% (active)
15,O=C(O)c1cc2ccc3cccc4ccc(c1)c2c34,94% (active)
16,CCOC(=O)NC(=S)Nc1ccsc1,0%
17,CC(C)CCC(C)(C)c1cc(O)ccc1O,98% (active)
18,COc1ccc(C(c2cc3c(cc2O)OCO3)N2CCOCC2)c(OC)c1OC (stereo unspecified),74% (active)
19,CCOC(=O)C1=C(C)NC(C)=C(C(=O)OCC)C1c1c(-c2ccccc2)noc1C,69%
20,O=C(CCl)Oc1ccc(Sc2ccc(OC(=O)CCl)cc2)cc1,97% (active)
21,Nc1ccc2[nH]c3ccccc3c2c1,0%

# Same assay, conditions: S. cerevisiae sgs1 mgt1 strain, at 50.0 µM, active compounds read high
row,Structure (SMILES),growth inhibition
1,CCCCCCCCCCCCCCCBr,-9.7%
2,CCCCCCCCCCCC(=O)OCC(C)C,7.55%
3,O[Si](O)(c1ccccc1)c1ccccc1,95.8% (active)
4,O=C(c1ccccc1)C(C(=O)c1ccccc1)c1ccc2ccccc2n1,63.5%
5,O=C1C=CC(=O)N1c1ccccc1[N+](=O)[O-],99.4% (active)
6,CCCCCCCCCCCC(O)=C1C(=O)CC(O)CC1=O (stereo unspecified),91% (active)
7,OCCc1cccc2ccc3ccccc3c12,94.2% (active)
8,O=C1C(=O)C(Cl)=C(Cl)C(Cl)=C1Cl,99.5% (active)
9,O=C1C=CC2C(=O)c3ccccc3C(=O)C2=C1 (stereo unspecified),56.9%
10,O=C(N(c1ccc(Cl)cc1)c1ccc(Cl)cc1)C(Cl)(Cl)Cl,4.95%
11,COc1cccc2c1S(=O)(=O)C(c1ccccc1)=CC2=O,99.4% (active)
12,COc1cc(-c2nn3c(=O)n(-c4ccc(Cl)cc4)c(=O)nc3s2)cc(OC)c1OC,20.9%
13,O=[N+]([O-])C1(CO)COC(CCc2ccccc2)OC1 (stereo unspecified),82.3% (active)
14,COc1ccc(C(=O)CCc2c[nH]c3ccccc23)c(O)c1,36%
15,CC/C(=C(\CC)c1ccc(OCCN2CCOCC2)cc1)c1ccc(OCCN2CCOCC2)cc1,89% (active)
16,CCCCCCCCCCCN1C(=O)c2ccccc2S1(=O)=O,-11.4%
17,CCCCCCCCCCCC(=O)NN,98% (active)
18,CCN1CCC(O)(/C=C/c2ccccc2)C(C(=O)/C=C/c2ccccc2)C1 (stereo unspecified),97.8% (active)
19,NC(=S)NNCCC(=O)Nc1ccccc1C(F)(F)F,-1.9%
20,NS(=O)(=O)c1ccc(N=Cc2c3ccccc3nc3cc(Cl)ccc23)cc1,53.1%

row,Structure (SMILES),growth inhibition
1,Nc1ccc(O)c(=O)cc1,62.2%
2,Oc1ccc[nH]c1=S,85.2% (active)
3,COc1cccc2c1C(=O)c1c(O)c3c(c(O)c1C2=O)C[C@@](O)(/C(C)=N/NC(=O)c1ccc(Cl)c(Cl)c1)C[C@@H]3OC1CC(N)C(O)C(C)O1 (stereo partly specified),44.6%
4,O=C1c2ccccc2C(=O)c2c1ccc(O)c2O.[Cu],96.9% (active)
5,CCC(=O)C(C(=O)CC)c1c(OC(=O)c2ccccc2)ccc(O)c1C(=O)OC,71.4% (active)
6,CC(C)CCCC(C)C1CCC2(C)C3=CCC4C(C)(CCC(O)C4(C)C)C3=CCC12C (stereo unspecified),98% (active)
7,CCNC(=O)COc1ccc(Cl)cc1Cl,-15.4%
8,CCN1CCC(O)(/C=C/c2ccc(Cl)c(Cl)c2)C(C(=O)/C=C/c2ccc(Cl)c(Cl)c2)C1 (stereo unspecified),99.5% (active)
9,Nc1ccc(-c2ccc(N)cc2S(=O)(=O)O)c(S(=O)(=O)O)c1,-5.9%
10,COc1ccc2c(c1)CCc1c(-c3noc4c3CCc3cc(OC)ccc3-4)noc1-2,-0.9%
11,Cc1ccc(NC(=S)N(CCC#N)C2CCCCC2)cc1C,10.3%
12,COc1ccc2c(c1)CC1c3c(ccc(OC)c3O)CC2N1C (stereo unspecified),93.7% (active)
13,CCN(CC)CCCC(C)Nc1c2ccccc2nc2c(C)cc(Br)cc12 (stereo unspecified),63.1%
14,O=C(O)c1cc2ccc3cccc4ccc(c1)c2c34,87.3% (active)
15,CCOC(=O)NC(=S)Nc1ccsc1,11%
16,CC(C)CCC(C)(C)c1cc(O)ccc1O,75.7% (active)
17,COc1ccc(C(c2cc3c(cc2O)OCO3)N2CCOCC2)c(OC)c1OC (stereo unspecified),62.9%
18,CCOC(=O)C1=C(C)NC(C)=C(C(=O)OCC)C1c1c(-c2ccccc2)noc1C,2.2%
19,O=C(CCl)Oc1ccc(Sc2ccc(OC(=O)CCl)cc2)cc1,98.8% (active)
20,Nc1ccc2[nH]c3ccccc3c2c1,40.2%
